Values joined by “and” are separate entries in the source; they are usually repeats but may differ in a detail not shown here. Identical values can stand only once. The panel holds about 83,000 compounds, 20% with a hit somewhere; the sample as a whole holds those more often.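 Cells were grown in 96-well plates and exposed to the test compound at a single concentration for 48 hours; results are reported as percent growth, with values below 10 considered active.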 Unmarked numbers belong to inactive results. Active and inactive are the calls of the source.

Among the data in PubChem BioAssay (NCI) are growth values, retold here.

In one experiment the test system is T-47D breast. Briefly: NCI-60 one-dose screen, 48 h (100 = growth as untreated, 0 = no growth, -100 = all killed). Conditions: 10 µM unless noted.
As to `NC1=CC(=O)c2cccnc2C1=O`, the growth was -34.4% (active). Same read-out and setting: in the case of `Cn1c(=O)c2c(nc(Nc3cc(=O)[nH]c(=O)[nH]3)n2Cc2ccccc2)n(C)c1=O` it was 18.9%; in that of `O=C(c1ccc(Nc2nccc(NCCCNc3ccnc4cc(Cl)ccc34)n2)cc1)N1CCCCC1`, 54.3%; in that of `COc1c(NC=O)c2c(c([N+](=O)[O-])c1OC)C(=O)OC2`, 109% and 93.1%. With `COc1ccc(Cl)cc1Nc1nc(C(F)(F)F)ccc1C(=O)N/N=C/c1ccc(N(C)C)cc1`, the growth is 82.7%. Still for that read-out and setting: in the case of `CC1=C2[C@@H](CC1)[C@]1(C)O[C@@](C3CC3)(C[C@H]1OC(=O)CO)[C@H]2OC(=O)/C=C/c1ccccc1` it was 82.2%. The same measure, in the same setting: the figure for `CC/C=C\C/C=C\C[C@H](O)C/C=C1/C(=O)C=C[C@@H]1C/C=C\CCCC(=O)OC` is 4.23% (active); for `Cc1[nH]c(C(=O)Nc2nc3ccc(NC(=O)CCN)cc3s2)c(Cl)c1Cl` it is 54.8%. Same read-out and setting: the figure for `COc1cc(Cl)cc(-c2nn(C(=O)NS(=O)(=O)c3ccc(Cl)cc3)cc2-c2ccncc2)c1` is 90.8%. Consider `C[C@@H]1O[C@@H](O[C@H]2[C@@H](OC(=O)[C@]34CCC(C)(C)C[C@H]3C3=CC[C@@H]5[C@@]6(C)C[C@H](O)[C@H](O[C@@H]7O[C@H](CO)[C@@H](O)[C@H](O)[C@H]7O)[C@@](C)(CO)[C@@H]6CC[C@@]5(C)[C@]3(C)C[C@H]4O)OC[C@@H](O)[C@@H]2O)[C@H](O)[C@H](O[C@@H]2OC[C@@H](O)[C@H](O[C@@H]3OC[C@](O)(CO)[C@H]3O[C@@H]3OC[C@@H](O)[C@H](O)[C@H]3O)[C@H]2O)[C@H]1O[C@@H]1OC[C@](O)(CO)[C@H]1O`, for which the growth is 49.8%.

Turning to `Cc1c(O)c(O)cc2c3c(oc12)CC(c1ccc2c(c1)OCO2)CC3=O` (centres undefined), the growth is 67.4%.

Consider `CN1CCN(CCCN2c3ccccc3Sc3ccc(Cl)cc32)CC1`, for which the growth was 63.5%.

Take `O=C(N=Nc1c(O)[nH]c2ccccc12)Nc1ccccc1Cl`: the growth is 42%. As to `OCCN1CCN(CC/C=C2\c3ccccc3Sc3ccc(Cl)cc32)CC1`, the growth was 48.6% and 57.4%. On the same count and under the same terms, in the case of `CN1CCN(c2ccc(Nc3ncc(C(N)=O)c(NCCCNC(=O)C4CCC4)n3)cc2)CC1` it was 107%; in that of `CN(C)c1ccc2nc3ccc(=O)cc-3sc2c1`, 28% and 38.8%; in that of `CC(=O)N1N=C(c2ccc(Nc3nc(Nc4ccc(F)cc4)nc(Nc4ccc(F)cc4)n3)cc2)CC1c1ccccc1` (centres undefined), 56.2%. Still for that read-out and setting: the figure for `C/C=C(\C)C(=O)N[C@H]1CC[C@]2(C)C3CC[C@@]4(C)C(CC[C@@H]4C(C)N(C)C)C3CCC2[C@H]1OC(C)=O` (some centres undefined) is -43.5% (active). Still for that read-out and setting: the figure for `Cc1ccc(-c2nc3nc(-c4ccc(Cl)cc4)nc(N4CCCNCC4)c3o2)cc1` is -36.5% (active); for `Nc1n[nH]c2cccc(C#Cc3cccc(NC(=O)c4ccc(N5CCOCC5)c(C(F)(F)F)c4)c3)c12` it is -0.951% (active). Consider `O=C1C(c2c[nH]c3ccccc23)=C(c2coc3cc(Br)ccc23)C(=O)N1O`, for which the growth is 77.5%.

For `CC1(C)C(N)=Nc2cc(OCCCN3Cc4ccc(OCCc5cn(CC(=O)N6CCC(CCN7CCCC7)CC6)nn5)cc4C3)c(OCC3CC3)cc21`, the growth was 92.3%. In the case of `CS(=O)(=O)Nc1cc(-c2ccc3ncnc(Nc4ccc(F)c(Cl)c4)c3c2)cnc1Cl`, the growth was -7.45% (active).

As to `Cc1cnc(C(=O)NNc2nc3sc4c(c3c(=O)[nH]2)C(C)CCC4)cn1` (centres undefined), the growth is 30.4%. On the same count and under the same terms, the figure for `Cn1cc2c(=O)nc3c(-c4nc5ccccc5[nH]4)n[nH]n3c2n1` is 67.6%; for `Cc1ccc(-c2nc3nc(-c4ccc(F)cc4)nc(N4CCCNCC4)c3o2)cc1` it is -63.8% (active); for `COc1ccc2c(c1)c(-c1nc(-c3c[nH]c4c(Cl)nccc34)cs1)cn2C` it is -4.46% (active).

`Cc1nc2sc(C(=O)Nc3cccc4ncccc34)c(N)c2cc1C(C)O` (centres undefined): the growth was 76.2%. Same read-out and setting: in the case of `N=C(N)c1ccc(-c2ccc(-c3ccc(F)cc3)s2)nc1` it was 76.3%; in that of `CN(C)CCCn1c2nc(=O)[nH]c(=O)c-2nc2cc(Cl)c(Cl)cc21`, 34.8%; in that of `CCOC(=O)c1c(-c2ccc(OC)cc2)c(C#N)c2c(C#N)c(N)nn2c1N`, 12%. In the case of `COc1ccc(S(=O)(=O)Nc2cc(Sc3cccc4cccnc34)c(O)c3ccccc23)cc1`, the growth was -30.9% (active).

For the next experiment, the system named is BT-549 breast. The experiment is described as above. The conditions noted are these: 10 µM unless noted.
As for `NC1=CC(=O)c2cccnc2C1=O`, the growth is 9.57% (active). Same read-out and setting: the figure for `Cn1c(=O)c2c(nc(Nc3cc(=O)[nH]c(=O)[nH]3)n2Cc2ccccc2)n(C)c1=O` is 98.2%. Regarding `O=C(c1ccc(Nc2nccc(NCCCNc3ccnc4cc(Cl)ccc34)n2)cc1)N1CCCCC1`, the growth was 64.9%. The same measure, in the same setting: the figure for `COc1c(NC=O)c2c(c([N+](=O)[O-])c1OC)C(=O)OC2` is 94.4%; for `COc1ccc(Cl)cc1Nc1nc(C(F)(F)F)ccc1C(=O)N/N=C/c1ccc(N(C)C)cc1` it is 115%. Same read-out and setting: the figure for `CC1=C2[C@@H](CC1)[C@]1(C)O[C@@](C3CC3)(C[C@H]1OC(=O)CO)[C@H]2OC(=O)/C=C/c1ccccc1` is 6.63% (active).

On to `CC/C=C\C/C=C\C[C@H](O)C/C=C1/C(=O)C=C[C@@H]1C/C=C\CCCC(=O)OC`, for which the growth is -14.9% (active). On the same count and under the same terms, in the case of `Cc1[nH]c(C(=O)Nc2nc3ccc(NC(=O)CCN)cc3s2)c(Cl)c1Cl` it was 88.9%; in that of `COc1cc(Cl)cc(-c2nn(C(=O)NS(=O)(=O)c3ccc(Cl)cc3)cc2-c2ccncc2)c1`, 41.2%; in that of `C[C@@H]1O[C@@H](O[C@H]2[C@@H](OC(=O)[C@]34CCC(C)(C)C[C@H]3C3=CC[C@@H]5[C@@]6(C)C[C@H](O)[C@H](O[C@@H]7O[C@H](CO)[C@@H](O)[C@H](O)[C@H]7O)[C@@](C)(CO)[C@@H]6CC[C@@]5(C)[C@]3(C)C[C@H]4O)OC[C@@H](O)[C@@H]2O)[C@H](O)[C@H](O[C@@H]2OC[C@@H](O)[C@H](O[C@@H]3OC[C@](O)(CO)[C@H]3O[C@@H]3OC[C@@H](O)[C@H](O)[C@H]3O)[C@H]2O)[C@H]1O[C@@H]1OC[C@](O)(CO)[C@H]1O`, 74.4%.

On to `Cc1c(O)c(O)cc2c3c(oc12)CC(c1ccc2c(c1)OCO2)CC3=O` (centres undefined), for which the growth is 74.6%. For `COc1cc(F)c(/C=C/c2cc(/C=C/c3cc(OC)c(OC)cc3F)n(-c3cc(F)cc(F)c3)n2)cc1OC`, the growth was 75.5%. Turning to `CN1CCN(CCCN2c3ccccc3Sc3ccc(Cl)cc32)CC1`, the growth is 85.8% and 91.1%. On the same count and under the same terms, the figure for `O=C(N=Nc1c(O)[nH]c2ccccc12)Nc1ccccc1Cl` is 96.6%; for `OCCN1CCN(CC/C=C2\c3ccccc3Sc3ccc(Cl)cc32)CC1` it is 67.5%; for `COc1nc2ccc(C)cc2cc1/C=[N+](\[O-])c1ccccc1` it is 95.8%. Same read-out and setting: in the case of `O=C(CCN1CCOCC1)Nc1cccc(-n2cc(-c3ccncc3)c(-c3ccc(Cl)c(O)c3)n2)c1` it was 11.6%; in that of `CN1CCN(c2ccc(Nc3ncc(C(N)=O)c(NCCCNC(=O)C4CCC4)n3)cc2)CC1`, 19.4%. On the same count and under the same terms, the figure for `CN(C)c1ccc2nc3ccc(=O)cc-3sc2c1` is 52.5% and 47.1%. In the case of `CC(=O)N1N=C(c2ccc(Nc3nc(Nc4ccc(F)cc4)nc(Nc4ccc(F)cc4)n3)cc2)CC1c1ccccc1` (centres undefined), the growth is 120%. Take `C/C=C(\C)C(=O)N[C@H]1CC[C@]2(C)C3CC[C@@]4(C)C(CC[C@@H]4C(C)N(C)C)C3CCC2[C@H]1OC(C)=O` (some centres undefined): the growth was -11% (active).

Turning to `Cc1ccc(-c2nc3nc(-c4ccc(Cl)cc4)nc(N4CCCNCC4)c3o2)cc1`, the growth was 99.4%.

Turning to `Nc1n[nH]c2cccc(C#Cc3cccc(NC(=O)c4ccc(N5CCOCC5)c(C(F)(F)F)c4)c3)c12`, the growth is 14.2%. For the molecule `O=C1C(c2c[nH]c3ccccc23)=C(c2coc3cc(Br)ccc23)C(=O)N1O`, the growth is 103%. `Cc1cc(N2CCCCC2)nc(NCc2cc(Nc3ccnc4cc(Cl)ccc34)ccc2F)n1`: the growth is 15.5%. The same measure, in the same setting: in the case of `CC1(C)C(N)=Nc2cc(OCCCN3Cc4ccc(OCCc5cn(CC(=O)N6CCC(CCN7CCCC7)CC6)nn5)cc4C3)c(OCC3CC3)cc21` it was 100%. On the same count and under the same terms, the figure for `CS(=O)(=O)Nc1cc(-c2ccc3ncnc(Nc4ccc(F)c(Cl)c4)c3c2)cnc1Cl` is -21.7% (active); for `Cc1cnc(C(=O)NNc2nc3sc4c(c3c(=O)[nH]2)C(C)CCC4)cn1` (centres undefined) it is 39.5%.

Consider `Cn1cc2c(=O)nc3c(-c4nc5ccccc5[nH]4)n[nH]n3c2n1`, for which the growth was 34.7%. Still for that read-out and setting: the figure for `Cc1ccc(-c2nc3nc(-c4ccc(F)cc4)nc(N4CCCNCC4)c3o2)cc1` is -76.9% (active); for `COc1ccc2c(c1)c(-c1nc(-c3c[nH]c4c(Cl)nccc34)cs1)cn2C` it is 98.8%. The same measure, in the same setting: in the case of `Cc1nc2sc(C(=O)Nc3cccc4ncccc34)c(N)c2cc1C(C)O` (centres undefined) it was 79%; in that of `N=C(N)c1ccc(-c2ccc(-c3ccc(F)cc3)s2)nc1`, 82.1%. In the case of `CN(C)CCCn1c2nc(=O)[nH]c(=O)c-2nc2cc(Cl)c(Cl)cc21`, the growth was 113%. Same read-out and setting: in the case of `Brc1ccc(/C=C(/C2=NCCN2)n2ccc3ccccc32)cc1` it was 80.3%; in that of `CCOC(=O)c1c(-c2ccc(OC)cc2)c(C#N)c2c(C#N)c(N)nn2c1N`, 37%; in that of `COc1ccc(S(=O)(=O)Nc2cc(Sc3cccc4cccnc34)c(O)c3ccccc23)cc1`, 27.7%.
